Compound activity as filed in PubChem.
GLP1R inv ag: acts as inverse agonist at human GLP-1 receptor. AID 624417. actives 1.6% (n = 410,000). Potency, µM (top dose mostly 38.3 µM), for the others: top-dose activity change, negative = inhibition, most hits filed as inhibitors. HEK293 GLP-1R CRE-luciferase, luminescence, 24 h; GLP-1R form is constitutively active; also: % is scaled to controls: 0 for no effect and ±100 for the full control effect; nearly all actives have a fitted effect of over 55% in size
Target sequence (P43220 whole entry, looked up): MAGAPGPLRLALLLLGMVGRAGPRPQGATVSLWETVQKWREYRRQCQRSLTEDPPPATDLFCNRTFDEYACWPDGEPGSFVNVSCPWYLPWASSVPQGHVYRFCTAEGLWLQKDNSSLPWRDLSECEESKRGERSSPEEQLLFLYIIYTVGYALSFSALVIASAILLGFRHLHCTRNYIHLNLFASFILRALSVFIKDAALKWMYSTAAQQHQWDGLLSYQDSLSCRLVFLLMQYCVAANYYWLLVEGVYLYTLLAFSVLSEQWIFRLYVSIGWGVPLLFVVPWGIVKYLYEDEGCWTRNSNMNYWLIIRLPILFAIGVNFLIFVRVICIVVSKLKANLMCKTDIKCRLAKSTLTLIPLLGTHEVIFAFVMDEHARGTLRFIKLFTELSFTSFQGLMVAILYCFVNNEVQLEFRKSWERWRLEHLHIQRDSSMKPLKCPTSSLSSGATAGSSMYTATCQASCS
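Seeding at 200 cells/uL, 12 h culture, 24 hr compound treatment, then luciferase reagent and a luminescence read; cells are HEK293 stably expressing a constitutively active GLP-1R plus cAMP-responsive luciferase.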
GLP1R ag: agonists of human GLP-1 receptor. P43220. HEK293 GLP-1R CRE-luciferase, luminescence, 4-6 h; cells express a hypersensitive GLP-1R form. Potency, µM (highest dose often 45.6 µM), for inactives: top-dose activation, hits mostly activators. actives 0.007% (n = 380,000). AID 624172; also: % of control where 0% means no effect
HEK293 tox: cytotoxicity counter-screen for GLP-1 receptor inverse agonists | HEK293 cAMP-luciferase reporter cells, luminescence, 24 h | Potency, µM (highest dose often 38.3 µM), without a hit: at the highest dose activity change, negative = inhibition, actives largely listed as inhibitors | actives 0.13% (n = 410,000);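 also: loss of luciferase light is scored as toxicity; % is scaled to controls: 0 for no effect and ±100 for the full control effect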
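A 23 nL compound transfer followed 12 hours of cell culture at 37 deg C; exposure then lasted 24 hr. Luciferase assay detection reagent was dispensed and plates read for luminescence after a 12 min room-temperature wait.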
BRCA1 expr up: activators of BRCA1 expression; Potency, µM (doses to about 46.1 µM), for inactives: top-dose activation, most hits filed as activators; MCF7-BRCA1-FFLuc reporter, luminescence, 48 h; response scale: scaled: vehicle 0%, 10 µM genistein 100%; AID 624202; actives 1.1% (n = 380,000); also: nearly all actives have a fitted effect of over 80% in size
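Cells: MCF7-BRCA1-FFLuc, 2000/well. Exposure: 48 h, 37 °C, 5% CO2. Read: luminescence, 15 min post-substrate. Controls: genistein 10 microM (maximal activation), DMSO (neutral).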
Active calls of the source: *; ? = inconclusive; . = no result shown; [ ] = another dose, or the depositor's remark. Shown are actives, neighbours in structure and some others; about 2.6% of the full set was active somewhere. Calls follow the shape of the dose curve; as a rule, active = well fitted curve in the direction sought with a large enough effect; inconclusive = small, poorly fitted or top-dose-only effect, or another doubt; inactive = no such curve, though single readings can be large; an effect the other way counts as inactive or inconclusive. Potency is read from the fitted curve at half-maximal effect.

SMILES	GLP1R inv ag	GLP1R ag	HEK293 tox	BRCA1 expr up
COc1cc(/C=C/c2nc3ccccc3nc2/C=C/c2cc(OC)c(OC)c(OC)c2)cc(OC)c1OC	.	.	.	-9%
CCc1ccccc1NC(=O)c1ccc(CN2CCC(Cc3ccccc3)CC2)cc1	8.9µM*	-2%	?	-58%
COC(=O)c1cc(Cl)c(NC(=O)c2ccc(C(C)(C)C)cc2)cc1OC	-4%	0%	-2%	3.5µM*
O=C(Nc1ccc(OCC(=O)N2CCOCC2)cc1)Nc1cccc(Cl)c1	26%[7.66 µM]	-1%	-1%[7.66 µM]	28%
CN(C)CCCNc1nc(N)c([N+](=O)[O-])c(NC2CCCCC2)n1	13µM*	2%	-27%	-19%
CC(C)Oc1cccc(NC(=O)C2(C)CCN2C(C)C)c1 (centres undefined)	?	12%	1%	9%
CC(=O)Nc1cccc(C(=O)OCC(=O)c2ccccc2Cl)c1	-4%	0%	-2%	?
NS(=O)(=O)c1ccc(CCNCc2cc(Cl)ccc2OCc2ccccc2)cc1	?	-8%	?	-27%
Cc1ccc(CNC(=O)CN2C(=O)CSc3ccc(S(=O)(=O)N4CCCC4)cc32)cc1	-13%	.	-2%	.
COc1ccccc1N(CC(O)CN1CCOCC1)S(=O)(=O)c1ccccc1 (centres undefined)	3%	8%	0%	2%
CCOC(=O)CSc1nc2ccc(C)cc2cc1C#N	0%	2%	-7%	4µM*
Clc1ccc(Cn2c(-c3cccnc3Cl)nc3ccccc32)c(Cl)c1	10µM*	5%	-13%	4%
COc1ccccc1C(=O)NCC(=O)N1CCN(c2ncccn2)CC1	9%	-5%	-6%	5%
Cc1ccc(OCC(=O)Nc2ccc(Cl)c(-c3nc4ncccc4o3)c2)cc1C	2%	0%	1%	11%
Cc1cc(C)c(NC(=O)Cn2c(=O)n(Cc3ccc(C(=O)NCc4ccco4)cc3)c(=O)c3sccc32)c(C)c1	-10%	.	-19%	.
CCOc1ccccc1NC(=O)Nc1ccc2c(c1)CCC2	10µM*	13%	-15%	55%
Cc1nc(C(=O)Nc2ccccc2)sc1C(=O)Nc1ccccc1	?	13%	-15%	2.8µM*
COc1ccc(CN2CCNC(=O)C2CC(=O)NCCC2=CCCCC2)cc1OC (centres undefined)	25%	-2%	0%	-20%
Cc1cccc2sc(NC(=O)C3CSC4(C)CCC(=O)N34)nc12 (centres undefined)	7.1µM*	1%	-2%	-21%
CCOC(=O)c1sc(NC(=O)c2ccc(Cl)s2)cc1C	2%	0%	-7%	4.5µM*
Cc1cccc(C(=O)O/N=C(\N)c2ccccn2)c1	2µM*	-3%	?	-55%
O=C(Nc1ccc(Cl)c(Cl)c1)Nc1nccs1	3.2µM*	-5%	4%	-17%
C/C(=N\NC(=O)c1ccccc1OCc1ccc(F)cc1)c1ccccn1	5µM*	15%	?	-78%
CC(C)(C)N1CC(C(=O)Nc2ccc(S(=O)(=O)N3CCCCC3)cc2)CC1=O (centres undefined)	-21%	8%	-8%	6%
COCCNC(=O)CN1N=C(c2ccc(OC)cc2)CCC1=O	23%	3%	5%	-11%
SMILES	GLP1R inv ag	GLP1R ag	HEK293 tox	BRCA1 expr up
CC(=O)Nc1ccc2[nH]ccc2c1	27%	1%	9%	-4%
S=C(c1ccc(-c2cccc(Cl)c2)o1)N1CCOCC1	0%	12%	0%	3.5µM*
Cc1cc(C(=O)N2CCC2(C)C(=O)NCc2cccc3ccccc23)nn1C (centres undefined)	20%	-4%	-1%	-10%
CC(Oc1cccc(Cl)c1)C(=O)Nc1cc(Cl)ccc1N1CCOCC1 (centres undefined)	13µM*	12%	-1%	-49%
O=C(NCC(c1ccc(F)cc1)N1CCOCC1)c1ccc(OCc2ccccc2)cc1 (centres undefined)	10µM*	2%	-13%	-28%
COc1ccc(S(=O)(=O)N2CCc3ccccc32)cc1C(=O)Nc1cccnc1	65%	10µM*	-7%	-17%
O=C(Nc1ccccc1)Nc1cc(OCC(F)(F)F)cc(OCC(F)(F)F)c1	2.8µM*	0%	5.6µM*	-99%
O=C1S/C(=C\C=C\c2ccco2)C(=O)N1c1ccc(O)cc1	14%	-4%	-21%	?
COc1ccc(CCNc2ncnc3c2c(-c2ccccc2)cn3-c2cccc(Cl)c2)cc1OC	10µM*	.	-7%	.
CCSc1ccc(/C(N)=N/OC(=O)c2cccs2)cn1	0%	9%	-6%	10µM*
Cc1nc2ccc(NC(=O)CCC3CCCC3)cc2s1	-16%	10%	11%	11µM*
COC(=O)c1sccc1NC(=O)CSc1ccccc1NS(=O)(=O)c1ccc(Cl)cc1	10µM*	0%	-16%	-21%
Cc1ccc(CNCc2cn[nH]c2-c2ccc(C)cc2)cc1	.	.	.	0%
COc1ccc(-c2nnc(SCC(=O)c3ccc(NC(C)=O)cc3)o2)cc1OC	4%	.	0%	.
N#Cc1cccc(NC(=O)CSc2nnc(-c3n[nH]c4ccccc34)o2)c1	-3%	9%	-15%	38%
COc1ccc(-c2nnc(NC(=O)c3ccccc3C)o2)cc1	10µM*	-3%	?	-3%
Fc1ccc(N2N=C(c3cccs3)CC2c2ccccc2)cc1 (centres undefined)	11µM*	16%	254%	-1%
COc1cc(C(=O)NCCOc2cc(C)ccc2C(C)C)cc(OC)c1OC	3.5µM*	26%	-12%	-69%
Cc1ccc(-c2noc(C(C)NC(=O)c3ccco3)n2)cc1 (centres undefined)	-25%	.	-5%	-4%
C[C@H](CO)N1C[C@H](C)[C@@H](CN(C)Cc2ccc(Oc3ccccc3)cc2)OCc2cnnn2CCCC1=O	10%	-8%	-5%	-1%
Cc1c(NC(=O)Cc2ccc(F)cc2)cccc1-c1nc2cccnc2s1	5%	.	1%	.
COc1ccc(C2Nc3ccccc3C(=O)N2c2ccccc2F)cc1COc1ccc(NC(C)=O)cc1 (centres undefined)	.	.	.	0%
COc1ccc(NC(=O)c2ccc(CN3CCc4ccccc4C3)cc2)c(OC)c1	?	-6%	-3%	0%
CCn1c(O)c(C=Nc2ccccc2)sc1=S	?	31%	-15%	3.2µM*
O=C(Cn1ncc2c3ccccc3n(Cc3ccc(F)cc3)c2c1=O)N1CCN(c2ncccn2)CC1	13µM*	0%	-14%	-64%
SMILES	GLP1R inv ag	GLP1R ag	HEK293 tox	BRCA1 expr up
COC(=O)[C@@H](C)NC(=O)c1ccc2oc(CCc3ccccc3)nc2c1	4%	3%	-14%	11µM*
COc1ccc(C(O)(CCC(C)C)C(CN2CCOCC2)c2ccccc2)cc1 (centres undefined)	10µM*	1%	?	-29%
COC(=O)c1ccc(OCC(=O)c2cccc(OC)c2)cc1	-1%	1%	6%	2µM*
CCOC(=O)CNC(=O)N1CCc2cc(S(=O)(=O)N3CCC(C)CC3)ccc21	4%	.	10%	.
O=C(Cn1ncc2c3ccccc3n(Cc3ccccc3)c2c1=O)N1CCCCCC1	-17%	.	-15%	.
CC(C)OC(=O)c1ccc(NC(=O)c2cncc(Br)c2)cc1	?	13%	14%	43%
COc1ccc(-n2nc3c(N4CCC(C(=O)NCC(C)c5ccccc5)CC4)nnc(C)c3c2C)cc1 (centres undefined)	10µM*	21%	?	-29%
